This is an account of results in the supplement of paper PMC6555819.

The subject of this experiment is PPARg:RXRa 90nM:30nM, anti-RXR (NR concentration 90 nM, RXRa partner concentration 30 nM). As to the kind of experiment: PBM binding z-score (relative to random genomic background probes); higher = stronger binding; sequences stand for … in GC…GCGATTGACAGCGTAGAATGAAGG
The method, boiled down:
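Binding z-scores were set against random background probes. The data came from custom Agilent 4×180K protein-binding microarrays carrying double-stranded probes with 34-nt variable regions, incubated 1 h with ligand-free nuclear receptor dimers. Partner-specific antibodies detected binding, and scanned fluorescence was regression-normalized.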
TCTCGGAGGACACGAAGCTCAGAGCTTTCCAGAG gave a PBM binding z-score of 1.27. In turn, GCTGCTAGGTCAACTGATGGTCCGCTAAAGCTCG yielded a PBM binding z-score of 1.97. Under CCTAGTTGGTCAAGGTCACACTCGCTATAGGTAC stands 2.41; under CTACCAAGGTGAACAAGGTCGCTGATTACTATTC, 0.78.

On to ACATACAGGTGATGAAGGTAACTCAGGCTATCAT, for which the PBM binding z-score is 0.425. Under TAGCCTAGGTCATGGACCAGTATACCACGCGAAC stands 2.23; under TAGCCTAGGTAATGCGGGCCAGTATAGTGTCGGC, -0.655. The sequence CCTTTCGGGTCACGAGGTTATAGCACGACGAGCG gave a PBM binding z-score of 5.52. Take GATACAGGGTCAGCTAGAAGCCAGAGTATGGAAA: the PBM binding z-score was determined as 1.83. ATTTCTAGGTAACAAGTTCAGTGAAAGAGAGGAC came in with a PBM binding z-score of 3.09.

ACTCGGAGGACAAAGGTCTGAGCTACGCCAGTGA came in with a PBM binding z-score of 3.02.

Take CCTAGCAGGCCAGGGTCAGTCAAGCATTTCGCTT: the PBM binding z-score was -0.0858. Regarding CCTACTGGGCCCTTCAGAGGTCATTGATCATATG, the PBM binding z-score turned out to be 0.866. Under CCTTACGGGTCACGAGGTTATACCACGACGAGCG stands 5.65; under CAAACTAGGTCAAGAGGTCAAAGTACGCTTCCCG, 8.63; under CGAACGAGGGCAAGAGTTGATAGCAAATGCCGAT, 1.92.

ATCGAAAGGTCGATGTGAGTATAGAGAAAGGGAA had a PBM binding z-score of 1.33. As for CCTTACGGGTCACCCCAGGTTATAGCATCGGAGT, the PBM binding z-score is 3.1.

The sequence ATCTCTAGGTAAAGTTCAGTGACAGATCGATAGA registered a PBM binding z-score of 4.24.

As for AGAACGAGTGCACGCTGAGTTGATAGCAGAGTAG, the PBM binding z-score is -0.307. CCTCGGAGGACAACAGGAGGGCAGAGCTGCCAGA came in with a PBM binding z-score of -1.32. ATATTTAGGTTAGCTGGGGTCATTCAGACTAGGC registered a PBM binding z-score of 3.88. CCGACTGGGGCATAAGGTCACCATAAGCCAGCCC came in with a PBM binding z-score of 4.9. Under GCGACTGGGGCAAAGCAGGTTACCATCAGGTTGG stands 0.405; under CCGACTGGGGCCAAGGTTACCATACTCAGTACGA, 3.8.

TCATATAAGTAATACAGGTGAAAGTCGGCATCTA returned a PBM binding z-score of 3.42. In turn, CGAACTAGGTCATTCAGGACAGTGAATACATTGA returned a PBM binding z-score of 5.66. Turning to CAAACTAGGTCCCGAAAGGTCAAAGTCGAATGAC, the PBM binding z-score was found to be 4.36. TGAATGAGGTTAAAGATTAGGGAACGTGGCGTCG registered a PBM binding z-score of 4.36. AGTCAAAGTTCATCTAGGTAATGTAAGATATGCT yielded a PBM binding z-score of 5.42. Under ACTAGGAGGCCAAGTTTGGGTCACTCAAACAAAG stands -0.0404; under CCGACTGGGCCATAAGGTTACCATAAGCCAGCCC, 2.05; under GCGACTGGGGCATCAGCAGGTTACTATAACTTAA, 0.594. In turn, CGAACTAGGTCAAGGACGGTGAATCTCCGCACGC yielded a PBM binding z-score of 5.89. For the sequence ATCGAAAGGTCGGAGGTGAGTATACCCACCCGAA, the PBM binding z-score worked out at 2.13. Under CCAGACAGGTGAAAGGTAAATCAGTCTGGTACGC stands 6.32. AGAATGAGTTTACCAAAGATCAGGGAAACGCTTG returned a PBM binding z-score of 0.452. GCTATTAGTTGAAAGGGCTACCGAATGATTCTCG had a PBM binding z-score of 1.21. Under TCTAGCAGGCCAGAGGGTAACTCAAGAGGTACGG stands 3.26; under CCTAGTTGGTCAGAAGGTCACACACCGGATATGA, 3.82.
